In PubChem BioAssay (NCATS) one finds activation, Potency and viability data, which are given here for 4 molecules.

Molecules are shown by their SMILES. Where “and” joins values, the source holds several entries; their conditions need not be identical. Equal entries are not always repeated. Results filed as inconclusive are left out. Unmarked numbers belong to inactive results. Calls of active or inactive are those of the source. The call rests on the fitted dose curve; in most records, active means well fitted curve in the direction sought with a large enough effect; inconclusive means small, poorly fitted or top-dose-only effect, or another doubt; inactive means no such curve, though single readings can be large; an effect the other way counts as inactive or inconclusive.

The term viability denotes a read-out of living cells in per cent, often relative to untreated cells.

For experiment [1], the target named is Cellular tumor antigen p53 (Homo sapiens) (UniProt P04637). As to the kind of experiment: Primary qHTS for small molecule compounds that upregulate eGFP-tagged delta133p53alpha (in N-terminal) cells. (AID 2060322).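 Further: cells pre-induced with doxycycline then dosed without doxycycline; series mostly up to about 56 µM; 0% = DMSO vehicle and 100% = reference activator; nearly all actives have a fitted effect of over 75% in size.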 As to conditions: NCI-H358 eGFP-delta133p53alpha fluorescence, 24 h; activation: hits give high values. Put shortly: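 NCI-H358 cells pre-induced 24 h with 10 ng/ml doxycycline for eGFP-delta133p53alpha, plated dox-free and exposed 24 h at 37C to titrated compounds. Fixed, Hoechst-stained; gated GFP peak intensity by laser scanning cytometry, normalized to DMSO (0%) and 57.5 uM 5-azacytidine (100%).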
Sequence of Cellular tumor antigen p53 (Homo sapiens) (P04637 whole entry, looked up): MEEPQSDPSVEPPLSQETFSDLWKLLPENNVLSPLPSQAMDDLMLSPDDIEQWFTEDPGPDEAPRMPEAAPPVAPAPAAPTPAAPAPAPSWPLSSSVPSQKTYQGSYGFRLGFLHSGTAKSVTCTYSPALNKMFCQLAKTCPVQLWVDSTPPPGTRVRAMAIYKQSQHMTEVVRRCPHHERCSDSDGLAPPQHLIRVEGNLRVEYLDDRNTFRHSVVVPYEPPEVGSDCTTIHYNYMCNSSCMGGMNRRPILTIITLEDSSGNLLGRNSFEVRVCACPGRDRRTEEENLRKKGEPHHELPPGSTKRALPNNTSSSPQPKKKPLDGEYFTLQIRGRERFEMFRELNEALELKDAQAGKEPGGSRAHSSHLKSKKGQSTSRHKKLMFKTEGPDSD
For orientation: Quantitative high-throughput screening tests each substance at several concentrations.

The target of experiment [2] is Aldehyde dehydrogenase, mitochondrial (Homo sapiens) (UniProt P05091). As to the kind of experiment: qHTS for Inhibitors of the Aldehyde Dehydrogenase Family (ALDH2) Primary screen (AID 2061308).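 Further: plate controls were vehicle for no effect and reference inhibitor for full effect; nearly all actives have a fitted effect of over 55% in size.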
For experiment [3], the target named is Retinaldehyde dehydrogenase 3 (Homo sapiens) (UniProt P47895). Put plainly: qHTS for Inhibitors of the Aldehyde Dehydrogenase Family (ALDH1A3) Validation screen (AID 2061312). Further: on the % scale 0 is the no-effect control and ±100 the full control effect; nearly all actives have a fitted effect of over 45% in size.
The target is the same in experiment [4]. As to the kind of experiment: qHTS for Inhibitors of the Aldehyde Dehydrogenase Family (ALDH1A3) Primary screen (AID 2061315).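 Further: plate controls were DMSO vehicle for no effect and reference inhibitor for full effect.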
Experiment [5] in a line: BET inhibitor-based combinations targeting novel dependencies in MECOM-rearranged (r) AML: SET-2 cell line (AID 2202231). Further: nearly all actives have a fitted effect of over 35% in size. Further: potency means the concentration at half of the fitted maximal effect.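 On viability: plate controls were DMSO treated cells for no effect and wells without cells for full effect.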 As to conditions: SET-2 AML cells viability, CellTiter-Glo luminescence, 48 h; viability: hits give low values, concentration not given here. Put shortly:
(§1)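 Here, 11-point titrations of each agent were applied to 500 seeded cells and incubated 48 hr; CellTiter-Glo signal, scaled against DMSO and empty wells, was integrated as AUC, then Z-scored within the individual line.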

Experiment [6] is described as follows: BET inhibitor-based combinations targeting novel dependencies in MECOM-rearranged (r) AML: OCI-AML3 cell line (AID 2202232). Further: potency means the concentration at half of the fitted maximal effect; nearly all actives have a fitted effect of over 35% in size. As to conditions: Potency: OCI-AML3 viability. Put shortly:
as §1

A short description of experiment [7]: BET inhibitor-based combinations targeting novel dependencies in MECOM-rearranged (r) AML: MV-4-11 cell line (AID 2202233). Further: potency means the concentration at half of the fitted maximal effect; nearly all actives have a fitted effect of over 45% in size. Put shortly:
(§2)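 Normalized to DMSO and empty-well controls, the luminescence data from CellTiter-Glo after 48 hr drug exposure were fitted across 11 concentrations. Reported metrics are area under the dose-response curve and its Z-transformed form.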

A short description of experiment [8]: BET inhibitor-based combinations targeting novel dependencies in MECOM-rearranged (r) AML: HNT-34 cell line (AID 2202234). Further: nearly all actives have a fitted effect of over 35% in size. Further: potency means the concentration at half of the fitted maximal effect. Put shortly: as §2
A short description of experiment [9]: BET inhibitor-based combinations targeting novel dependencies in MECOM-rearranged (r) AML: AML-191 cell line (AID 2202236; further: potency means the concentration at half of the fitted maximal effect; nearly all actives have a fitted effect of over 35% in size). The gist of the method: as §1
The nature of experiment [10]: BET inhibitor-based combinations targeting novel dependencies in MECOM-rearranged (r) AML: AML-194 cell line (AID 2202237; further: nearly all actives have a fitted effect of over 40% in size; further: potency means the concentration at half of the fitted maximal effect). Put shortly:
as §1

The nature of experiment [11]: BET inhibitor-based combinations targeting novel dependencies in MECOM-rearranged (r) AML: UCSD-AML1 cell line (AID 2202235). Further: nearly all actives have a fitted effect of over 40% in size. Further: potency means the concentration at half of the fitted maximal effect. Put shortly:
as §2

`CCOc1cc2c(c(F)c1OCC)C(=N)N(CC(=O)c1cc(N3CCOCC3)c(OC)c(C(C)(C)C)c1)C2`: the activation in experiment [1] is -9.71%. Besides, the Potency entry in experiment [2], in [3] and in experiment [4] was “inactive” each time. The Potency in [5] is 16.6 µM (active); in experiment [6] it was 16.6 µM (active); in [7], 8.33 µM (active); in experiment [8] it was 8.33 µM (active); in experiment [9], 16.6 µM (active); in [10], 10.5 µM (active).

On to `Nc1nc(F)nc2c1ncn2[C@@H]1O[C@H](CO)[C@@H](O)[C@@H]1O`, for which, in [1], the activation is -5.02% and -9.07%. In addition, the Potency result in experiment [2], in [3] and in [4] was “inactive” each time. For the same molecule, the Potency in experiment [5] was 14.8 µM (active); in experiment [6], 10.5 µM (active); in [7] it was 9.34 µM (active); in [8], 14.8 µM (active); in experiment [11], 1.05 µM (active); in experiment [9], 2.95 µM (active). Moreover, in experiment [10], the Potency is 3.72 µM (active).

Take `OC(c1ccc(-c2ccc(CN3CCN(Cc4ccncc4)CC3)cc2)c(F)c1)(C(F)(F)F)C(F)(F)F`: in [1], the activation is -11%. Also, the Potency entry in experiment [2], in experiment [3], in experiment [4], in experiment [8], in experiment [11] and in experiment [10] was “inactive” each time. In experiment [5], the viability is 101%. Besides, the figures for the Potency in experiment [7] and in experiment [9] were 8.33 µM (active) and 9.34 µM (active), respectively.

As to `CN(C)C1CCN(C(=O)c2ccc(NC(=O)Nc3ccc(-c4nc(N5CCOCC5)nc(N5CCOCC5)n4)cc3)cc2)CC1`, the activation in experiment [1] was -0.955%. For the same molecule, the Potency entry in experiment [2], in [3] and in [4] was “inactive” each time. The Potency was 4.68 µM (active) in experiment [5], 0.263 µM (active) in experiment [11] and 1.48 µM (active) in experiment [10].
